Screening results as filed in PubChem.
Pf growth 96h: inhibits malaria parasite growth, 96 h; P. falciparum luciferase reporter growth, 96 h; Potency, µM (titrated, usually from 28.7 µM), for inactives: at the highest dose activity change, negative = inhibition, hits mostly inhibitors; 320,000 compounds, 6.9% hits; AID 504834
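Compounds incubated with erythrocytes infected by luciferase-expressing P. falciparum (2% hematocrit, 0.05% parasitemia final) for 96 hours, 37 C in 5% CO2. Growth inhibition scored as decreased luciferase luminescence.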
AMA1-RON2 inh: inhibitors of Plasmodium falciparum AMA1-RON2 interaction | AlphaScreen AMA1-biotinylated RON2 peptide binding | AID 720542 | 360,000 compounds, 0.2% hits | Potency, µM (top dose mostly 58.2 µM), for the others: at the top dose activity change, negative = inhibition, hits mostly inhibitors;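 further: 0% = vehicle wells and -100% = peptide control; nearly all actives have a fitted effect of over 45% in size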
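AMA1 (3D7) with his tag at 25 nM final met compounds first, then biotinylated RON2 peptide at 25 nM; detection used donor plus acceptor beads, 10 µg/mL apiece, read by AlphaScreen after 30 min at room temperature.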
HCV inh: HCV inhibition. Huh7.5.1 HCVcc-Cre infection, luciferase reporter, 44 h. Potency, µM (series often up to 41.8 µM), for the others: top-dose activity change, negative = inhibition, usual class: inhibitors. 340,000 compounds, 3.4% hits
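After 44 h co-culture of compound, cells and HCVcc-Cre (~0.5 moi), substrate is added for 15 min at room temperature and luciferase measured over 15 sec. Cells were seeded at 1,000/well and pre-cultured 4 h.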
Pf growth 48h: inhibits P. falciparum growth in the first generation, 48 h. Potency, µM (series often up to 28.7 µM), without a hit: at the highest dose activity change, negative = inhibition, hits mostly inhibitors. 310,000 compounds, 5.9% hits. P. falciparum luciferase growth in erythrocytes, 48 h. AID 504832
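Luciferase-expressing P. falciparum in infected erythrocytes (2% hematocrit, 0.1% parasitemia final) in RPMI 1640/0.5% Albumax were exposed to compound for 48 hours at 37 C, 5% CO2; growth read as luminescence.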
* = called active by the depositor; [ ] = another dose, or the depositor's remark. Only some compounds are listed: those with a hit (about 11% of all), similar ones and a draw of the others. The call rests on the fitted dose curve; in most records, active means well fitted curve in the direction sought with a large enough effect; inconclusive means small, poorly fitted or top-dose-only effect, or another doubt; inactive means no such curve, though single readings can be large; an effect the other way counts as inactive or inconclusive. Unless noted, on the % scale 0 is the no-effect control and ±100 the full control effect; potency means the concentration at half of the fitted maximal effect.

How did O=C1Nc2ccccc2OCc2c1cccc2[N+](=O)[O-] do in these assays?
Pf growth 96h: 52.8%; AMA1-RON2 inh: 23.9%; HCV inh: 7.0%; Pf growth 48h: inconclusive

Results for COc1ccc(N(C(C)=O)C2C=CS(=O)(=O)C2)c(OC)c1 (stereo not given) ?
Pf growth 96h: 10.4µM*; AMA1-RON2 inh: 0.3%; HCV inh: -0.5%; Pf growth 48h: 35.8%

How did COc1ccc(Nc2nc(N)nc(CN3CCOCC3)n2)cc1 do in these assays?
Pf growth 96h: 7.6%; AMA1-RON2 inh: 41.2%; HCV inh: 12.9%; Pf growth 48h: 5.1%

Results for Cc1ccc(S(=O)(=O)N2CCN(C(=O)c3ccc(OCc4c(C)noc4C)cc3)CC2)cc1 ?
Pf growth 96h: 0.0%; AMA1-RON2 inh: -16.6%; HCV inh: inconclusive

How did CN(C(=O)Nc1ccccc1)C1CCS(=O)(=O)C1 (stereo not given) do in these assays?
Pf growth 96h: 2.33µM*; AMA1-RON2 inh: 12.3%; HCV inh: 11.0%; Pf growth 48h: -6.1%

How did CC1Cc2nc(SCC(=O)Nc3ccc(F)cc3F)n(C)c(=O)c2S1 (stereo not given) do in these assays?
Pf growth 96h: inconclusive; AMA1-RON2 inh: -4.8%; HCV inh: -10.3%; Pf growth 48h: 6.57µM*

How did CCc1ccc2nc(N=C(N)N)nc(C)c2c1 do in these assays?
Pf growth 96h: 33.3%; AMA1-RON2 inh: 5.9%; HCV inh: 5.01µM*; Pf growth 48h: inconclusive

What do the screens show for `Cc1c2c(n3c(nc4ccccc43)c1C#N)N(CCN(C)C)CC2`?
Pf growth 96h: 73.8%; AMA1-RON2 inh: -4.0%; HCV inh: 11.2µM*; Pf growth 48h: 2.08µM*

Results for Cc1cccc(NC(=O)CCC(=O)Nc2nnc(C(F)(F)F)s2)c1 ?
Pf growth 96h: 20.4%; AMA1-RON2 inh: -11.2%; HCV inh: 10.2%; Pf growth 48h: 3.5%

Results for CCOC(=O)C1(S(=O)(=O)c2ccccc2)CCN(Cc2ccc(Cl)cc2)CC1 ?
Pf growth 96h: 7.38µM*; AMA1-RON2 inh: -5.1%; HCV inh: -13.7%; Pf growth 48h: inconclusive

How did COc1ccc(N2CCC(CNC(=O)Nc3ccc(C)c(C)c3)C2)cc1 (stereo not given) do in these assays?
Pf growth 96h: -1.6%; AMA1-RON2 inh: -11.2%; HCV inh: -5.7%[8.37 µM]; Pf growth 48h: -8.0%

Results for Cc1cc(Br)cn2ccnc12 ?
Pf growth 96h: inconclusive; AMA1-RON2 inh: -5.9%; HCV inh: 7.9%; Pf growth 48h: 5.6%

How did COC(=O)Nc1ccc2c(c1)N(C(=O)CCN(C)C)c1ccccc1CC2 do in these assays?
Pf growth 96h: 7.38µM*; AMA1-RON2 inh: 4.2%; HCV inh: -12.6%; Pf growth 48h: -5.8%

How did O=C(NCCc1ccc(O)cc1)c1[nH]c(C(F)(F)F)nc1-c1ccccc1 do in these assays?
AMA1-RON2 inh: -18.2%

Results for CC(=O)c1ccc(N2CCN(C(=S)Nc3ccc(Oc4ccccc4)cc3)CC2)cc1 ?
Pf growth 96h: inconclusive; AMA1-RON2 inh: 30.5%; HCV inh: 4.47µM*; Pf growth 48h: -18.7%

What do the screens show for `CC(=O)c1c(C)nc(Nc2nc3ccccc3s2)nc1C`?
Pf growth 96h: inactive; AMA1-RON2 inh: -2.2%; HCV inh: -3.5%; Pf growth 48h: 309.9%

How did O=[N+]([O-])c1ccc(C[n+]2cccc3ccccc32)cc1 do in these assays?
Pf growth 96h: inconclusive; AMA1-RON2 inh: 2.4%; HCV inh: 8.4%; Pf growth 48h: 10.4µM*

Results for O=C(NC1CCCCC1)c1cc(-c2cccc(Cl)c2)on1 ?
Pf growth 96h: inconclusive; AMA1-RON2 inh: 8.8%; HCV inh: -1.1%; Pf growth 48h: 106.2%

What do the screens show for `FC(F)(F)c1cnc(C(c2ccccc2)c2ncn[nH]2)c(Cl)c1` (stereo not given)?
Pf growth 96h: 35.4%; AMA1-RON2 inh: -15.8%; HCV inh: 11.8%; Pf growth 48h: -4.5%

Results for S=c1[nH]nc(-c2cc3c(s2)-c2ccccc2CC3)o1 ?
Pf growth 96h: 33.6%; AMA1-RON2 inh: 12.4%; HCV inh: 8.6%; Pf growth 48h: 36.1%
